In article PMC5540273 (PLoS ONE, 2017):

Experiments:
Conditions in all cases: concentration: 1 μM, replicates: in singlicate; n = 1
[1] = tested on: JAK1(JH2domain-pseudokinase)
[2] = tested on: JAK2(JH1domain-catalytic)
[3] = tested on: JAK3(JH1domain-catalytic)
JNK1 = tested on: T1, JNK1
T1 construct: gene MAPK8

JNK2 = tested on: T2, JNK2
T2 construct: gene MAPK9

JNK3 = tested on: T3, JNK3
T3 construct: gene MAPK10

KIT-autoinhibited = tested on: KIT-autoinhibited
KIT = tested on: KIT
LATS1 = tested on: LATS1
LATS2 = tested on: LATS2
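Further: KINOMEscan kinase panel screen.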

Row | SMILES | %Inh [1] | %Inh [2] | %Inh [3] | %Inh (JNK1) | %Inh (JNK2) | %Inh (JNK3) | %Inh (KIT-autoinhibited) | %Inh (KIT) | %Inh (LATS1) | %Inh (LATS2)
1 | COc1cc(Nc2nccc(-c3c(-c4cccc(NC(=O)c5c(F)cccc5F)c4)nn4ccccc34)n2)cc(OC)c1OC [GSK323521] | 0% | 11% | 0% | 12% | 15% | 3% | 23% | 100% | 0% | 11%
2 | CCS(=O)(=O)c1ccc(OC)c(Nc2nccc(-c3c(-c4cccc(NC(=O)c5c(F)cccc5F)c4)nn4ncccc34)n2)c1 [GSK326180] | 0% | 0% | 0% | 32% | 68% | 46% | 0% | 32% | 0% | 2%
3 | Nc1ncnc2c1nc(-c1ccccc1)n2-c1ccccc1 [SKF-97293] | 6% | 62% | 7% | 11% | 17% | 0% | 11% | 0% | 35% | 0%
4 | C[C@@H]1CC[C@@H](C(=O)Nc2ccccc2)CN1c1cc(-c2ccc3c(N)n[nH]c3c2)nc(N)n1 [GSK2286062] | 2% | 0% | 0% | 0% | 13% | 1% | 0% | 18% | 0% | 2%
5 | COc1cc(Nc2nccc(-c3c(-c4cccc(NC(=O)c5c(F)cccc5F)c4)nn4ncccc34)n2)cc(OC)c1OC [GSK327238] | 0% | 6% | 59% | 39% | 71% | 23% | 31% | 100% | 44% | 28%
6 | O=C(Nc1cccc(-c2nn3ncccc3c2-c2ccnc(Nc3ccccc3)n2)c1)c1c(F)cccc1F [GSK198271] | 0% | 2% | 0% | 31% | 56% | 21% | 20% | 100% | 0% | 0%
7 | c1ccc(-c2n[nH]cc2Nc2ccnc3ccccc23)nc1 [GW694077] | 33% | 94.2% | 88% | 92.6% | 60% | 90% | 0% | 33% | 0% | 0%
8 | Clc1ccc(-c2nn3ncccc3c2-c2ccnc(Nc3ccc4c(c3)OCCO4)n2)cc1 [GW829116] | 17% | 2% | 0% | 99.2% | 99.9% | 100% | 36% | 99.9% | 0% | 0%
9 | Cl.Cl.NCC(NC(=O)c1cc(-c2ccccc2)c(-c2ccnc3[nH]ccc23)s1)c1ccccc1 (centres unmarked) [GSK1321561] | 0% | 41% | 50% | 48% | 57% | 45% | 0% | 12% | 3% | 11%
10 | Cn1cc(-c2ccc3c(c2)CCN3C(=O)Cc2cccc(F)c2)c2c(N)ncnc21 [GSK2603358] | 0% | 17% | 0% | 12% | 19% | 3% | 7% | 100% | 0% | 13%
11 | O=C(Nc1cccc(Oc2ccc3nc(NC(=O)C4CC4)cn3n2)c1)c1ccccc1C(F)(F)F | 7% | 43% | 29% | 0% | 0% | 0% | 91.5% | 100% | 0% | 0%
12 | Cl.Cl.NCC(C(=O)Nc1cc(Br)c(-c2ccnc3[nH]ccc23)s1)c1ccccc1 (centres unmarked) [GSK1269851] | 0% | 78% | 100% | 15% | 7% | 0% | 2% | 12% | 62% | 80%
13 | Cn1cc(-c2[nH]c3cc(NC(=O)[C@H](N)C4CCCCC4)cc4c3c2C=NNC4=O)cn1 | 100% | 98.7% | 99.5% | 0% | 0% | 0% | 28% | 99.9% | 90.4% | 100%
14 | COc1ccc(CNC(=O)NC2CCN(c3ccnc(Nc4ccc(F)cc4)n3)CC2)cc1 [GSK1379788] | 0% | 9% | 0% | 11% | 5% | 0% | 0% | 19% | 7% | 8%
15 | COc1ccc(Nc2nccc(NCCNC(=O)c3cc4ccccc4s3)n2)cc1 [GSK1379896] | 0% | 23% | 0% | 6% | 27% | 6% | 0% | 5% | 0% | 0%
16 | Cl.NC(=O)c1cccc(Nc2nccc(Nc3ccc(Oc4c(Cl)cccc4Cl)c(Cl)c3)n2)c1 [GW659009] | 0% | 72% | 0% | 26% | 5% | 1% | 0% | 17% | 0% | 0%

Row | SMILES | %Inh [1] | %Inh [2] | %Inh [3] | %Inh (JNK1) | %Inh (JNK2) | %Inh (JNK3) | %Inh (KIT-autoinhibited) | %Inh (KIT) | %Inh (LATS1) | %Inh (LATS2)
17 | CCn1c(-c2nonc2N)nc2c(C#CC(C)(C)O)nc(OC[C@H](N)c3ccccc3)cc21 [GSK943949] | 0% | 8% | 4% | 0% | 0% | 0% | 4% | 0% | 59% | 100%
18 | CC(=O)Nc1nc2cnc(Nc3cc(NC(=O)c4cccc(C5(C#N)CC5)c4Cl)ccc3C)nc2s1 | 9% | 0% | 0% | 0% | 0% | 0% | 0% | 99.8% | 26% | 0%
19 | CN1CCN(Cc2cccc(-c3ccc4c(Nc5ccc(Oc6ccccc6)cc5)ccnc4c3)c2)CC1 [GW578342] | 0% | 0% | 0% | 0% | 0% | 0% | 11% | 93.7% | 10% | 0%
20 | COc1cc(Nc2nccc(N3CCC(NC(=O)Nc4cccc(C(C)=O)c4)C3)n2)cc(OC)c1OC (centres unmarked) [GSK1379753] | 11% | 91.4% | 0% | 41% | 29% | 49% | 0% | 86% | 0% | 0%
21 | O=C(Nc1ccccc1F)NC1CCN(c2ccnc(Nc3ccc(F)cc3)n2)CC1 [GSK1379800] | 0% | 0% | 0% | 3% | 0% | 0% | 0% | 7% | 0% | 3%
22 | CC(C)(C)c1ccc2nccc(Nc3cccc(O)c3)c2c1 [GW856795] | 0% | 36% | 35% | 32% | 23% | 15% | 9% | 26% | 10% | 0%
23 | Cl.c1ccc(-c2ccc3c(Nc4ccc5[nH]ncc5c4)ccnc3c2)nc1 [GW440137] | 0% | 36% | 0% | 9% | 27% | 15% | 0% | 94.4% | 0% | 3%
24 | CCc1ccc(-c2ccc3c(c2)-c2c(cnn2C)S(=O)(=O)N3C)cc1 | 5% | 2% | 5% | 0% | 0% | 0% | 0% | 2% | 0% | 0%
25 | O=C(Nc1n[nH]c2nc(-c3ccc(O)cc3)ccc12)C1CC1 [SB-710363] | 33% | 53% | 62% | 25% | 13% | 2% | 0% | 12% | 17% | 10%
26 | CN1CCN(CCCNc2nccc(-c3c(-c4ccc(F)cc4)nn4cc(C(F)(F)F)ccc34)n2)CC1 [GW621581] | 0% | 32% | 0% | 58% | 91.7% | 91.9% | 0% | 7% | 0% | 0%
27 | Cc1cccc(NC(=O)Nc2ccc(Oc3ncnc4ccn(C)c34)cc2)c1 | 30% | 0% | 9% | 9% | 0% | 0% | 97% | 100% | 5% | 0%
28 | COc1ccc(-c2coc3ccc(-c4nnc(SCc5ccc(OC)c(C(F)(F)F)c5)o4)cc23)cc1 | 32% | 22% | 0% | 0% | 0% | 0% | 7% | 20% | 25% | 0%
29 | Fc1ccc(-c2ncn(C3CCNCC3)c2-c2ccnc(Oc3ccc(-c4ccccc4)cc3)n2)cc1 [SB-245391] | 0% | 50% | 41% | 36% | 66% | 46% | 0% | 17% | 0% | 21%
30 | Cn1cc(-c2ccc3c(c2)CCN3C(=O)Cc2cccc(Cl)c2)c2c(N)ncnc21 [GSK2606590] | 0% | 16% | 0% | 15% | 42% | 6% | 26% | 100% | 0% | 0%
31 | Cl.Cl.NCC(NCc1ccc(-c2ccnc3[nH]ccc23)s1)c1ccccc1 (centres unmarked) [GSK1321565] | 0% | 96.9% | 100% | 24% | 14% | 4% | 0% | 25% | 62% | 95%
32 | COc1cccc(C(=O)Nc2cccc(Oc3ccc4nc(NC(=O)C5CC5)cn4n3)c2)c1 | 8% | 13% | 0% | 0% | 10% | 0% | 99.7% | 100% | 0% | 0%
